Several values for one entry are separate records, joined by “and”; a condition that tells them apart may be missing. Identical values can stand only once. Screen size: about 420,000 compounds; about 50,000 (12%) were called active. About 26% were inconclusive and are not listed. The call rests on the fitted dose curve; in most records, active means well fitted inhibition curve with a large enough effect; inconclusive means small, poorly fitted or top-dose-only effect; inactive means flat fitted curve, though single readings scatter. Many of the other results were omitted from the sample, so actives are more common in it than they were.
Assay: qHTS for Inhibitors of human tyrosyl-DNA phosphodiesterase 1 (TDP1): qHTS in cells in presence of CPT; further: nearly all actives have a fitted effect of over 55% in size
Conditions: chicken DT40 Tdp1-/-;hTDP1 cells + 20 nM CPT, ATP luminescence, 48 h; series mostly up to 46.2 µM; activity change, negative = growth inhibition: at the top concentration
In short: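 Cell growth measured by CellTiter-Glo luminescence after a minimum 48 h, 37 C compound exposure with 20 nM CPT in Tdp1-knockout DT40 cells stably expressing hTDP1, seeded 400/well; qHTS titration format.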
On the % scale 0 is the no-effect control and ±100 the full control effect; potency means the concentration at half of the fitted maximal effect.

Structure (SMILES)	activity change, negative = growth inhibition	Potency
CC(=O)Nc1ccccc1C(=O)OCC(=O)c1cccc2ccccc12	-14.8% (inactive)	
O=C(N/N=C/c1c(O)n(Cc2ccccc2)c(=O)[nH]c1=O)c1ccccc1	-19.8% (inactive)	
O=C1C2(Cl)C3(Cl)C4(Cl)C(Cl)(Cl)C5(Cl)C3(Cl)C1(Cl)C5(Cl)C24Cl (stereo not drawn)		18.4 µM (active)
CCOP(=S)(OCC)C(O)CCCCCn1c(=O)c(F)cn(C2CCCO2)c1=O (stereo not drawn)	-1.03% (inactive)	
CC(=O)Cc1ccc(OC(C)C)cc1	-0.0899% (inactive)	
CC(C)(Cc1c[nH]c2ccc(Cl)cc12)NCCOc1ccccc1OCC1CC1		21.1 µM (active) and 6.51 µM (active)
NC(=O)Cn1cc(C(=O)c2ccccc2F)c2ccccc21	-3.53% (inactive)	
Cn1cc(C(=O)OCC(=O)N2CCCC2)c2ccccc21	1.39% (inactive)	
c1cncc(CNCCc2c[nH]c3ccccc23)c1	-21.5% (inactive)	
ClCCN(CCCl)c1ccc(C=Nc2ccc(/C=C/c3ccnc4ccccc34)cc2)cc1		10 µM (active)
c1csc(CN2CCCC3(CCNCC3)C2)n1	0.355% (inactive)	
COc1ccc(NC(=O)N2Cc3ccccc3-n3nncc3C2)cc1	-22.9% (inactive)	
O=C(COC(=O)Cc1ccccc1)Nc1ccc(F)cc1	38.9% (inactive)	
c1ccc(CCN2CCC3(CC2)OCCO3)cc1	5.99% (inactive)	
CC(C)(c1ccc(OC[C@@H]2CO2)cc1)c1ccc(OC[C@H]2CO2)cc1		10.6 µM (active)
COC(=O)C(O)(c1ccc(NC(=O)c2ccco2)c(OC)c1)C(F)(F)F (stereo not drawn)	-6.8% (inactive)	
C1CC[C@H]([C@@]23C[C@H](C[C@H]4CCCN[C@H]42)[C@@H]2CCCCN2C3)NC1	-5.16% [at 9.04 µM] (inactive)	
CC(=O)Nc1cc(-c2cccc(CO)c2)cn2c(-c3cccc(C(F)(F)F)c3)cnc12		11.6 µM (active)
O=C(c1cc(S(=O)(=O)N2CCOCC2)ccc1F)N1CCC2(CC1)OCCO2	-22% (inactive)	
CCC/C(=N\O)c1c[nH]c2ccccc12	-27.1% (inactive)	

Structure (SMILES)	activity change, negative = growth inhibition	Potency
CN(C)CC1CCCCC1=O (stereo not drawn)		5.8 µM (active)
CCOP(=O)(OCC)C(NC(=O)c1ccc(C)cc1)C(Cl)(Cl)Cl (stereo not drawn)	18.9% (inactive)	
CCN1C(=O)NC(=O)C2(CCCC2)C1=O	4.76% (inactive)	
CN1CCN(C(=S)SCC(=O)Nc2ccc(Cl)cc2C(=O)c2ccccc2)CC1		14.6 µM (active)
C[C@@H]1C[C@@H]2O[C@H]2/C=C\C=C\C(=O)Cc2c(Cl)c(O)cc(O)c2C(=O)O1		0.0411 µM (active)
CCOC(=O)[C@]12Cc3ccccc3[C@H]1N(C1CCCCC1)C(=O)c1cc(OC)ccc12		2.91 µM (active)
Cc1cc(OCc2cc(C(=O)O)oc2C)c2c3c(c(=O)oc2c1)CCCC3		inactive
COC(=O)C1=C(c2ccccc2)C[C@@H]2CC[C@H]1N2C(=O)NCc1ccco1	-25.1% (inactive)	
COCCCNC(=O)CC1C[C@H](C(=O)N2CCCCC2)[C@@]2(CCc3ccccc3)c3[nH]c4ccccc4c3CCN2C1=O (stereo partly drawn)		23.1 µM (active)
CC(C)CN1CCN(Cc2ccccc2C(F)(F)F)CC1CCO (stereo not drawn)	-12.4% (inactive)	
CN(C)C1C(=O)C(C(N)=O)=C(O)[C@@]2(O)C(=O)C3=C(O)c4c(O)cccc4[C@@](C)(O)C3C[C@@H]12 (stereo partly drawn)		21.1 µM (active)
N=c1ccccn1Cc1ccccc1	8.77% (inactive)	
CCOc1ccc(C2SCC(=O)Nc3c2c(C)nn3C2CCOC(C)(C)C2)cc1 (stereo not drawn)	-14.3% (inactive)	
O=C(N/N=C/c1c(O)n(C2CC2)c(=S)[nH]c1=O)c1ccccc1Cl	13.4% (inactive)	
CN(C)CCCN=Cc1c(O)n(Cc2ccco2)c(=O)[nH]c1=O	-9.19% (inactive)	
CCC(=O)OC(Cc1ccccc1)(c1ccccc1)C(C)CN(C)C (stereo not drawn)	-3.39% (inactive)	
CCCCCCN=C(CC)c1c(O)n(CCCC)c(=O)[nH]c1=O		14.6 µM (active)
CCOc1ccc(-c2cc(C)[n+](CCN(CC)CC)c(-c3ccc(OCC)cc3)c2)cc1		0.206 µM (active)
CCN(CC)CCOC(=O)c1cc2cc(COC)ccc2o1	-2.18% (inactive)	
CN1CCC(N(C)Cc2cccnc2)CC1	10.3% (inactive)	

Structure (SMILES)	activity change, negative = growth inhibition	Potency
CN1CCN(C(=O)O[C@@H]2c3nccnc3C(=O)N2c2ccc(Cl)cn2)CC1	6.19% (inactive)	
Cc1cc(C)c2c(c1)NP(=S)(c1ccccc1)N2 (stereo not drawn)	-19.6% (inactive)	
O=C(Cc1ccc(Cl)cc1)NCCN1CCN(C(=O)Cc2ccc(Cl)cc2)CC1	-25.6% (inactive)	
CC(=O)c1c(O)c(C)c(O)c(Cc2c(O)c3c(c(C(=O)/C=C/c4ccccc4)c2O)OC(C)(C)C=C3)c1O		29.9 µM (active)
Cc1cc(C(=O)OCC(=O)Nc2c(F)cccc2F)c(C)n1C1CC1	1.17% (inactive)	
c1cncc(CNC2=NCCC2)c1	3.64% (inactive)	
COP(=O)(OC)C(NC(=O)c1ccc(C)cc1)C(Cl)(Cl)Cl (stereo not drawn)	8.53% (inactive)	
COc1ccccc1OC(=O)c1ccc(C)c(S(=O)(=O)N2CCOCC2)c1	-2.39% (inactive)	
O=C(/C=C/c1cccs1)c1cc(Cl)ccc1OC(=O)N1CCOCC1		16.4 µM (active)
COc1ccc(-c2nc(CS(=O)CC(=O)N3CCC4(CC3)OCCO4)c(C)o2)cc1 (stereo not drawn)	-11.2% (inactive)	
COc1cccc(-c2nc3ccc(N4CCN(C)CC4)cc3[nH]2)c1	-18.1% (inactive)	
COc1cc(C(=O)N2Cc3ccc(Br)cc3-n3nncc3C2)cc(OC)c1OC	-22.5% (inactive)	
CCOC(=O)CC1=C(C(=O)OCC)C2(C(=O)N1)C(C(=O)OC)=C(N)Oc1ccccc12 (stereo not drawn)	-3.36% (inactive)	
O=C1C2CCN(CC2)C1(CO)CO		2.66 µM (active)
COC(=O)C1=C(c2ccc(C(C)=O)cc2)C[C@@H]2CC[C@H]1N2C(=O)NCCNC(C)=O	4.65% (inactive)	
CN1C2CC3CC1C(O3)C2O (stereo not drawn)	-2.66% (inactive)	
CC(=NC1CCN(Cc2ccccc2)CC1)c1c(O)n(C)c(=O)n(C)c1=O	2.92% (inactive)	
Cc1ccc(Cn2nnnc2CN2CCC(n3nnc4ccccc43)CC2)cc1	-24.7% (inactive)	

Reference: PubChem BioAssay AID686979 (National Center for Advancing Translational Sciences (NCATS), 2013)
